From PubChem
In the library only some 19% were active in any assay of this set; here they are far more common.
HT1080NT lethal – qHTS for induction of synthetic lethality in tumor cells producing 2HG: qHTS for the HT-1080-NT fibrosarcoma cell line; HT-1080-NT fibrosarcoma viability, CellTiter-Glo ATP luminescence, 48 h; Potency, µM (top dose mostly 46.1 µM), hits mostly cytotoxic; hit rate 1.6% among 360,000;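 also: NT is the 2HG producing partner of a matched IDH1 knockdown line; nearly all actives have a fitted effect of over 55% in size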
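Luminescent CellTiter-Glo readout after 48 hours of compound exposure at 37 degrees C defined viability of HT-1080-NT cells. Activity was normalized to DMSO wells and cell-free media wells; concentration-response curves were fitted and assigned curve classes.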
TDP1 cell CPT – qHTS for Inhibitors of human tyrosyl-DNA phosphodiesterase 1 (TDP1): qHTS in cells in presence of CPT; chicken DT40 Tdp1-/-;hTDP1 cells + 20 nM CPT, ATP luminescence, 48 h; Potency, µM (top dose mostly 46.2 µM), usual class: inhibitors; hit rate 12% among 420,000; AID 686979, 2013; also: nearly all actives have a fitted effect of over 55% in size
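Chicken DT40 Tdp1-/- cells stably complemented with human TDP1 were seeded at 400 cells/well in medium containing 20 nM camptothecin, exposed to pin-transferred compounds, and grown at 37 °C for at least 48 hr. Viability was read as ATP luminescence.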
HT1080 IDH1KD tx – qHTS for induction of synthetic lethality in tumor cells producing 2HG: qHTS for the HT-1080-IDH1KD cell line. HT-1080 IDH1 knockdown viability, ATP luminescence, 48 h. Potency, µM (titrated, usually from 46.1 µM), actives largely listed as cytotoxic. hit rate 2% among 360,000
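CellTiter-Glo luminescence after 48 h compound exposure at 37 degrees C of IDH1-knockdown HT-1080 cells in 5% FBS RPMI. %Activity scaled between DMSO wells and cell-free media wells, with curves fitted and assigned curve classes.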
ELG1 DNA repair – qHTS screen for small molecules that inhibit ELG1-dependent DNA repair in human embryonic kidney (HEK293T) cells expressing luciferase-tagged ELG1; HEK293T ELG1-luciferase reporter, luminescence, 16 h; DNA damage induced by 5-fluorouridine; Potency, µM (top dose mostly 46.1 µM), actives largely listed as inhibitors; hit rate 2.3% among 330,000; also: nearly all actives have a fitted effect of over 55% in size
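DMSO vehicle served as the neutral condition. Each well held 2,000 cells given 5-fluorouridine plus compound; after 16 hr at 37 °C/5% CO2, ONE-Glo was added and luciferase measured 30 min later.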
IL-1B inflam inh – qHTS for Inhibitors of Inflammasome Signaling: IL-1-beta AlphaLISA Primary Screen | hit rate 4.7% among 360,000 | AID 743279, 2014 | THP-1 LPS/ATP IL-1B secretion, AlphaLISA, 16 h; stronger effect = lower value | activity change, % at 57.5 µM; in the data active = activity change below about -50%; inconclusive = mostly about -30% to -49%
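Secreted IL-1B measured by AlphaLISA bead assay after 16 h compound exposure of THP-1 cells; compounds (final up to 57.5 uM) added 1 h before LPS (250 ng/mL) and ATP (1.25 mM) stimulation; lower signal means less secretion.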
TDP1 cell noCPT – qHTS for Inhibitors of human tyrosyl-DNA phosphodiesterase 1 (TDP1): qHTS in cells in absence of CPT. Potency, µM (series often up to 46.2 µM), hits mostly inhibitors. hit rate 15% among 420,000. DT40 Tdp1-/- hTDP1 cells, no CPT, ATP luminescence, 48 h; also: nearly all actives have a fitted effect of over 55% in size
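Growth kinetics read by CellTiter-Glo luminescence after ≥48 hr at 37 °C. Cells: DT40 Tdp1-/- stably carrying human TDP1, 400 per well, compound exposure in the absence of CPT (DMSO vehicle).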
Numbers stand for hits; [ ] = remark or other dose. Unless noted, calls follow the shape of the dose curve; as a rule, active = well fitted curve in the direction sought with a large enough effect; inconclusive = small, poorly fitted or top-dose-only effect, or another doubt; inactive = no such curve, though single readings can be large; an effect the other way counts as inactive or inconclusive.

For C/C(Cl)=C\COc1cc(C)nc2c(Br)cccc12 the results were HT1080NT lethal inactive, TDP1 cell CPT inactive, HT1080 IDH1KD tx inactive, ELG1 DNA repair inactive, IL-1B inflam inh inactive and TDP1 cell noCPT 29µM.
`CCN1CCN(C(C(=O)NC2CCCCC2)c2cc3ccccc3o2)CC1` (stereo not given) gave HT1080NT lethal inactive, TDP1 cell CPT inactive, HT1080 IDH1KD tx inactive, IL-1B inflam inh inactive and TDP1 cell noCPT inactive.
For CCOc1ccc2nc(N3CCN(C(=O)c4ccc(S(=O)(=O)CC)cc4)CC3)sc2c1 the results were TDP1 cell CPT 18µM and TDP1 cell noCPT 18µM.
O=C(Cn1ccc2ccccc2c1=O)NCCC(=O)N1CCN(c2cccc(Cl)c2)CC1 was read as HT1080NT lethal inactive, TDP1 cell CPT 14.6µM, HT1080 IDH1KD tx inactive, ELG1 DNA repair inconclusive, IL-1B inflam inh inactive and TDP1 cell noCPT inconclusive.
For N#Cc1ccc(C(=O)Nc2ccc3c(c2)N(C2CCCC2)C(=O)c2ccccc2S3)cc1 the results were TDP1 cell CPT 23µM and TDP1 cell noCPT 18µM.
CC(C)n1cc(/C=C2\NC(=O)N(c3cccc(Cl)c3)C2=O)c2ccccc21 was read as HT1080NT lethal inconclusive, TDP1 cell CPT inconclusive, HT1080 IDH1KD tx inactive, ELG1 DNA repair inactive, IL-1B inflam inh inactive and TDP1 cell noCPT inconclusive.
Screening CCCc1ccc(S(=O)(=O)N2CCN(C(C)C(=O)NC3CCCC3)CC2)cc1 (stereo not given) returned HT1080NT lethal inactive, TDP1 cell CPT inactive, HT1080 IDH1KD tx inactive, ELG1 DNA repair inactive, IL-1B inflam inh inactive and TDP1 cell noCPT inconclusive.
For CCN1C(=O)c2ccccc2S(=O)c2ccc(C(=O)N3CCN(c4cccc(C)c4)C(C)C3)cc21 (stereo not given) the results were TDP1 cell CPT inconclusive and TDP1 cell noCPT 16µM.
Cc1ccc(C)c(NC(=O)C(=O)NCC(c2cccnc2)N2CCN(c3ccc(F)cc3)CC2)c1 (stereo not given) was read as TDP1 cell CPT 4.61µM and TDP1 cell noCPT 4.61µM.
Screening O=C(COc1ccccc1)Nc1ccc(-c2nnc(-c3ccco3)o2)cc1 returned HT1080NT lethal 9.2µM, TDP1 cell CPT inactive, HT1080 IDH1KD tx 12µM, ELG1 DNA repair inactive, IL-1B inflam inh inactive and TDP1 cell noCPT inactive.
CCOc1cccc2cc(C(N)=O)c(=N)oc12 was read as HT1080NT lethal inactive, TDP1 cell CPT inactive, HT1080 IDH1KD tx inactive, ELG1 DNA repair inactive, IL-1B inflam inh inactive and TDP1 cell noCPT inactive.
`COc1ccc(CC(=O)NC2CC(=O)N(c3cccc(F)c3)C2)cc1` (stereo not given) gave TDP1 cell CPT inactive and TDP1 cell noCPT inactive.
`CCc1nc(N)c(C#N)c(-c2ccc(F)cc2)c1C` gave HT1080NT lethal inactive, TDP1 cell CPT inactive, HT1080 IDH1KD tx inactive, ELG1 DNA repair inactive, IL-1B inflam inh inactive and TDP1 cell noCPT inactive.
`O=C(Nc1ccc2c(c1)OCCO2)c1cccc2nc3ccccc3nc12` gave HT1080NT lethal inactive, TDP1 cell CPT 23.1µM, HT1080 IDH1KD tx inactive, ELG1 DNA repair inconclusive, IL-1B inflam inh inconclusive and TDP1 cell noCPT 14.6µM.
Cc1cccc2nc(CNC(=O)CN3Cc4ccccc4OC(c4ccccc4F)C3)cn12 (stereo not given) was read as TDP1 cell CPT inactive[9.04 µM] and TDP1 cell noCPT inactive.
For O=C(N/N=C/c1ccco1)c1cc(-c2ccccc2)nc2ccccc12 the results were HT1080NT lethal inactive, TDP1 cell CPT inconclusive, HT1080 IDH1KD tx inactive, ELG1 DNA repair inconclusive, IL-1B inflam inh inactive and TDP1 cell noCPT 4.11µM.
`CCC(C)c1ccc(S(=O)(=O)N2CCN(C(C)C(=O)NC3CCCC3)CC2)cc1` (stereo not given) gave HT1080NT lethal inactive, TDP1 cell CPT 15µM, HT1080 IDH1KD tx inactive, ELG1 DNA repair inconclusive, IL-1B inflam inh inactive and TDP1 cell noCPT inconclusive.
CCCc1c(-c2ccc(F)cc2F)ncn1Cc1ccccc1OC was read as HT1080NT lethal 18.4µM, TDP1 cell CPT 2.06µM, HT1080 IDH1KD tx inconclusive, IL-1B inflam inh inactive and TDP1 cell noCPT 1.46µM.
`COc1ccc(-c2cn[nH]c2-c2ccc(OCc3ccccc3)cc2O)cc1` gave HT1080NT lethal inactive, TDP1 cell CPT inconclusive, HT1080 IDH1KD tx inconclusive, ELG1 DNA repair 21µM, IL-1B inflam inh -99 and TDP1 cell noCPT inconclusive.
`Cc1csc(N(C(=O)c2ccccc2F)c2ccccc2)n1` gave HT1080NT lethal inactive, TDP1 cell CPT 23µM, HT1080 IDH1KD tx inactive, ELG1 DNA repair inactive, IL-1B inflam inh inactive and TDP1 cell noCPT 10µM.
For O=C(Nc1cc(S(=O)(=O)N2CCOCC2)ccc1N1CCOCC1)c1ccccc1Cl the results were HT1080NT lethal inactive, TDP1 cell CPT inactive, HT1080 IDH1KD tx inactive, ELG1 DNA repair inactive, IL-1B inflam inh inactive and TDP1 cell noCPT inactive.
CN(C)c1ccc(/C=C/c2ccnc3ccc(I)cc23)cc1 was read as TDP1 cell CPT 3.2µM and TDP1 cell noCPT 4µM.
`Cc1ccc(S(=O)(=O)N(C)CC(=O)Oc2ccc(-c3nnco3)cc2)cc1` gave HT1080NT lethal inactive, TDP1 cell CPT inactive, HT1080 IDH1KD tx inactive, ELG1 DNA repair inconclusive, IL-1B inflam inh inactive and TDP1 cell noCPT inactive.
For CCOc1ccc(N2CC(NC(=O)c3cc4ccccc4o3)CC2=O)cc1 (stereo not given) the results were TDP1 cell CPT inactive and TDP1 cell noCPT inactive.
COC(=O)c1c(NC(=O)c2ccccc2OC)sc(C(=O)N2CCOCC2)c1C was read as HT1080NT lethal inactive, TDP1 cell CPT inconclusive, HT1080 IDH1KD tx inactive, ELG1 DNA repair inactive, IL-1B inflam inh -60 and TDP1 cell noCPT 15µM.
For CC1CCc2c(sc(NC(=O)COC(=O)c3ccc(NC(=O)CC#N)cc3)c2C#N)C1 (stereo not given) the results were HT1080NT lethal inactive, TDP1 cell CPT inactive, HT1080 IDH1KD tx inactive, ELG1 DNA repair inactive, IL-1B inflam inh inactive and TDP1 cell noCPT inactive.
CC(C)=CCC[C@H](C)C[C@@H]1Cc2[nH][nH]c(=O)c2[C@H](c2ccc(F)cc2)O1 was read as HT1080NT lethal inactive, TDP1 cell CPT inconclusive, HT1080 IDH1KD tx inactive, IL-1B inflam inh inactive and TDP1 cell noCPT 21µM.
